Bioassay records: PubChem, several laboratories
Myeloid diff MLP – compounds promoting myeloid differentiation; 360,000 tested, 1% active; calls only at 10 µM; ER-HoxA9 myeloid progenitors, lysozyme-GFP differentiation, flow cytometry;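 active = normalized GFP-positive differentiation at or above the plate's own cutoff, the solvent-only control mean plus 3 SD; inconclusive = no clear call, values can overlap the other calls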;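 also: cells exposed to compound for four days before flow analysis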
NPR1 activator – GC-A (human) enzyme activation; AID 1671463; HEK293 GC-A cells, cGMP TR-FRET, EC30 ANP; 0% at EC30 ANP, 100% saturating ANP; activation, % at 10 µM; 370,000 tested, 0.14% active; in the data active = activation above about 40%
Exocytosis inh – blocks lytic granule exocytosis | TALL-104 LAMP-1 surface exposure, flow cytometry; cells stimulated with thapsigargin and PMA | inhibition, % at 10 µM | 360,000 tested, 0.66% active;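 active = inhibition above about 55%, limit read from the data; inconclusive = no clear call, values can overlap the other calls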
GC-B act – GC-B (human) receptor activation. activation, % at 10 µM. HEK293-GC-B cells, CNP EC30, cGMP TR-FRET; 0% at EC30 CNP, 100% saturating CNP. AID 1920062. 370,000 tested, 0.11% active;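 active = activation at 10 µM reaching about 35% in either raw or pattern-adjusted values, limit read from the data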
Myeloid diff – promotes myeloid progenitor differentiation | 2,300 tested, 2% active | calls only | ER-HoxA9 myeloid progenitors, GFP/Mac1 double-positive flow | shares compounds with Myeloid diff MLP;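 active = share of green or green-and-red cells above 9 and 9% in run 1 or 4 and 3% in run 2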
GFP autofluor – flagged as fluorescent in myeloid differentiation counter-screen | 2,300 tested, 7.4% active | fluorescence response, % (concentration not given with the values) | shares compounds with Myeloid diff MLP | ER-HoxA9 myeloid progenitors, no estrogen, GFP autofluorescence flow cytometry; vehicle wells 0%, positive control 100%;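 active = over 5% cells positive for green fluorescent reporter, or over 2% positive for both it and APC stain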;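 also: range taken on the double positive population between DMSO and positive control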
* marks the source's active call; other numbers are inactive results; i = inactive; ? = inconclusive; . = no result given; + = active, no number. The list is not random: actives were taken first. Their share in the collection is about 1.8%.

SMILES	Myeloid diff MLP	NPR1 activator	Exocytosis inh	GC-B act	Myeloid diff	GFP autofluor
CCC/C=C1/CCCOC(C(=O)NCc2ccc(C)o2)(C(F)(F)F)C1 (stereo not given)	+	-3	2	1	i	0
O=C(O)c1ccc(Cl)c(S(=O)(=O)Nc2ccc(OCc3ccccc3)cc2)c1	i	1	4	6	i	0
COc1ccc(C2CC(C(F)(F)F)n3nc(C(=O)O)c(Cl)c3N2)cc1OC (stereo not given)	i	-1	-3	3	i	0
CCC/C=C/c1ccc(CN2C(C)C(=O)N(Cc3cn(CCC4OCCCO4)nn3)CCS2(=O)=O)cc1 (stereo not given)	i	3	5	0	.	.
Cc1ccc(C(C(=O)NC2CCCCC2)N(Cc2cccnc2)C(=O)C2COc3ccccc3O2)o1 (stereo not given)	+	-3	-2	3	i	1
COC(=O)[C@]1(C)CN(C(=O)OC(C)(C)C)C2=C1C(=O)C[C@@](C)(C(=O)OC(C)(C)C)C2	.	0	.	2	.	.
Cc1cc(C2(c3ccc(O)c(C)c3)OC(=O)c3ccccc32)ccc1O	i	-7	0	0	.	.
CCOC(=O)C1=C[C@@H](C(C)(C)C)N(S(=O)(=O)c2ccc(C)cc2)[C@H]1c1cccc(Cl)c1	i	-5	2	-10	.	.
COc1ccc(C(=O)NCc2cccc(Cl)c2)cc1S(=O)(=O)N1CCOCC1	i	-2	-5	6	.	.
COc1ccc(C(=O)NCC2CCN(C(=O)C(=O)c3cccs3)CC2)cc1	.	0	.	-1	.	.
COc1ccc(C(OC(=O)c2cccs2)C(=O)NCC2CCCO2)cc1 (stereo not given)	i	-2	1	4	.	.
Cc1ccc(-c2nnn(CC(=O)N(CC(=O)NC(C)C)c3cnc4ccccc4c3)n2)o1	i	2	10	2	.	.
Cc1ccc(N2CCN(C(C(=O)Nc3c(C)cccc3C)c3ccccc3OC(F)(F)F)CC2)cc1 (stereo not given)	i	-2	5	-1	.	.
O=C(CCN=C1NS(=O)(=O)c2ccccc21)OCc1nnc(-c2ccc([N+](=O)[O-])cc2)o1	i	-4	5	3	.	.
CCOC(=O)c1ccc(-n2c(C)ccc2C)cc1	i	2	5	0	.	.
O=C(NC1CCCC1)c1cnc2n(c1=O)CCS2	i	-2	-3	6	i	0
CCCCn1c(SCC(=O)N2CCC(C)CC2)nc2cc(S(N)(=O)=O)ccc21	+	2	0	-1	i	0
CN(C)c1ccc(C=Cc2nccc3ccccc23)cc1	?	11	-9	-15	.	.
Cc1ccc(F)c(S(=O)(=O)NC(=O)C2(C)CCN2C(=O)c2sccc2C)c1 (stereo not given)	i	3	1	2	.	.
COc1ccc2cc(CN(Cc3ccco3)C(c3nnnn3C3CCCCC3)C(C)C)c(=O)[nH]c2c1 (stereo not given)	+	-3	5	6	i	1
Cn1c(-c2cccs2)[n+](C)c2ccccc21	i	1	-1	0	i	0
CCn1c(CNC(=O)COc2ccc(C(C)C)cc2)nnc1SCC(=O)Nc1ccc(F)cc1	i	-2	1	1	i	0
c1ccc(-c2nnc(SCc3nc4ccccc4[nH]3)n2Cc2ccco2)cc1	i	-16	-2	-11	.	.
CC(=NNc1cc(C)c2ccccc2n1)c1ccccn1	.	4	.	-2	.	.
CN(C)c1cccc(Nc2ccc(-c3ccc(OC(F)(F)F)cc3)cn2)c1	+	-2	5	-3	i	0
SMILES	Myeloid diff MLP	NPR1 activator	Exocytosis inh	GC-B act	Myeloid diff	GFP autofluor
COc1ccc(NC(=O)C2(C)Cc3c(-c4ccc5c(c4)OCO5)ccnc3O2)cn1 (stereo not given)	.	3	7	9	.	.
CCC(C)NC(=O)C1CCC(=O)N(c2ccc3c(c2)OCO3)C1c1ccc(OC)cc1 (stereo not given)	i	5	-9	-4	.	.
CCC(=O)N(CCC(c1ccc(C)cc1)c1ccco1)Cc1ccco1 (stereo not given)	i	1	3	5	i	0
Cc1ccc2c(c1)CCCN2C(=O)c1ccc2c(c1)OCO2	i	-3	-2	-3	i	0
CC1CCN(c2ccc3c(c2)S(=O)(=O)c2cccc(C(=O)NCc4cccc(F)c4)c2C3=O)CC1	i	2	11	9	.	.
Cc1ccc2cc(C#N)c(SCC(=O)NNC(=O)Cc3ccccc3)nc2c1	+	35	1	-16	i	0
COC(=O)C1CN(Cc2cn(Cc3ccc(OC)cc3)nn2)CCS(=O)(=O)N1Cc1ccc(C)cc1 (stereo not given)	.	-4	.	5	.	.
Cc1ccc(-c2cc(C(=O)NCCCN3CCOCC3)c3ccc(Cl)c(C)c3n2)cc1	i	0	-6	3	.	.
N#Cc1ccc(/C=C\c2nccc3c2[nH]c2ccccc23)cc1	i	11	72*	-5	.	.
CCCC[n+]1ccn(C2=C([O-])c3ccccc3C(=O)/C2=N\S(=O)(=O)c2ccc(Br)cc2)c1	i	-2	18	1	i	0
O=C(NNC1=C(C(=O)C(F)(F)F)CCC1)c1ccccc1O	i	4	2	2	.	.
COc1ccc2cc(CN(Cc3ccco3)Cc3nnnn3C3CCCCC3)c(=O)[nH]c2c1	i	1	0	3	.	.
O=C(CN1CCN(Cc2ccccc2)CC1)NNC(=O)c1ccccc1	i	2	-2	2	i	0
Cc1cccc(Cn2c(NCCO)nc3c2c(=O)n(C)c(=O)n3C)c1	+	.	0	.	i	0
CC1(C(=O)NS(=O)(=O)c2cccc(Cl)c2)CCN1C(=O)CC1CC1 (stereo not given)	i	0	1	-1	.	.
COc1ccc(-c2noc(C3CCCN(C(=O)Nc4ccc(C)c(F)c4)C3)n2)cc1 (stereo not given)	.	-1	.	-4	.	.
Cc1nnc(SCCn2c(N(C)Cc3ccccc3)nc3c2c(=O)[nH]c(=O)n3C)s1	+	-1	-3	3	i	0
CC(=O)Nc1ccc(NC(=O)CSc2nnc(C)n2-c2ccccc2)cc1	i	5	1	1	.	.
O=C(NCCc1ccccc1)c1ccccc1NS(=O)(=O)N1CCCC1	i	-4	9	-3	i	0
COc1ccc(NS(=O)(=O)c2cc(NC(=O)c3sccc3C)ccc2N2CCOCC2)cc1	+	-4	4	-9	i	0
COc1cc(CNc2ccc3[nH]c(=O)[nH]c3c2)ccc1OCc1ccccc1Cl	i	1	-13	-7	i	0
O=C(NCCO)C1(C(=O)C2CC2)CC(c2ccccc2C(F)(F)F)=NO1 (stereo not given)	.	1	.	-3	.	.
C[C@@H]1NS(=O)(=O)c2cccc(Cl)c2O[C@@H]1c1ccccc1	.	0	.	4	.	.
c1ccc(Cn2ccc3ccc(-c4ccc5ccn(Cc6cccc(-c7cccs7)c6)c5c4)cc32)cc1	.	2	.	1	.	.
